The source of these data is PubChem BioAssay (Tox21).

Records with an inconclusive call do not appear. Entries that show only a call come without a potency. Active and inactive are the calls of the source. Unless noted, calls come from the whole dose curve; as a rule, active = well fitted activation curve with a large enough effect in the repeat runs; inconclusive = weak or mixed curves; inactive = no such curve, though single readings can be large or run the other way.
Note: nearly all actives have a fitted effect of over 15% in size.

The nature of one assay: qHTS assay for small molecule agonists of the p53 signaling pathway (AID 651631; calls by dose curve). Conditions: HCT-116 p53RE-bla reporter, beta-lactamase FRET ratio, 16 h; series mostly up to 73.3 µM. A digest of the protocol:
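HCT-116 cells carrying a beta-lactamase reporter under p53 response elements were dosed with compound for 16 h at 37 °C. LiveBLAzer B/G FRET substrate was then added for 2 h at room temperature, and fluorescence intensity was read to detect pathway agonism.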
A general note: In qHTS, concentration-response curves come from the screen itself.
As for `CN(C)C(=O)NC1(c2ccccc2)CCN(CCC[C@]2(c3ccc(Cl)c(Cl)c3)CCCN(C(=O)c3ccccc3)C2)CC1`, the Potency entry is “inactive”.

On to `CCCCOc1cc(C(=O)NCCN(CC)CC)c2ccccc2n1`, for which the Potency result is “inactive”.

Take `COC(=O)N[C@H](C(=O)N[C@@H](Cc1ccccc1)[C@@H](O)CN(Cc1ccc(-c2ccccn2)cc1)NC(=O)[C@@H](NC(=O)OC)C(C)(C)C)C(C)(C)C`: the Potency result was “inactive”.

Regarding `COc1ccc(S(=O)(=O)Nc2nnc(CC(C)C)s2)cc1`, the Potency entry is “inactive”.

Turning to `CCN1CC(CCN2CCOCC2)C(c2ccccc2)(c2ccccc2)C1=O` (configuration not stated), the Potency entry was “inactive”.

With `NC/C=C/C(=O)O`, the Potency entry was “inactive”.

With `CCCCNC(=S)NCCCC`, the Potency result was “inactive”.

As for `CCCOCCC`, the Potency entry is “inactive”.

`FC(F)(F)C(Cl)(Cl)Cl`: the Potency result is “inactive”.

Consider `COc1ccccc1OCC(O)COC(N)=O` (configuration not stated), for which the Potency result was “inactive”.

As for `O=Cc1ccc(F)c(Br)c1`, the Potency result was “inactive”.

Take `C=CCc1cc(OC)c(O)c(C(=O)NCCO)c1`: the Potency entry is “inactive”.

Turning to `C=CCCC=C`, the Potency entry is “inactive”.

On to `Cc1cc(NS(=O)(=O)c2ccc(N)cc2)nc(C)n1`, for which the Potency entry is “inactive”.

With `COc1ccccc1N1CCN(CCCNc2cc(=O)n(C)c(=O)n2C)CC1`, the Potency result is “inactive”.

Regarding `CCCCCCC`, the Potency result was “inactive”.

Consider `CCCCNc1cc(C(=O)O)cc(S(N)(=O)=O)c1Oc1ccccc1`, for which the Potency entry is “inactive”.

`CC(C)OC(C)C`: the Potency entry was “inactive”.

Regarding `Cc1cc(S(=O)(=O)O)c(N)cc1Cl`, the Potency result was “inactive”.

On to `COc1cc(N)c(Cl)cc1C(=O)NC1CCN(Cc2ccccc2)CC1`, for which the Potency entry is “inactive”.

As for `CCOC(=O)NCCC[Si](OCC)(OCC)OCC`, the Potency result is “inactive”.

With `CCN(O)CC`, the Potency result is “inactive”.

In the case of `O=S(=O)(O)C(F)(F)F`, the Potency result was “inactive”.

On to `Cc1cccc(C)c1NC(=O)CN1CCCCCC1`, for which the Potency entry was “inactive”.

Turning to `C=CC1CO1` (configuration not stated), the Potency entry was “inactive”.

In the case of `C[C@]12C(=O)OC(=O)[C@H]1[C@H]1C=C[C@@H]2C1`, the Potency entry was “inactive”.

Turning to `CCCCC1CCC(=O)O1` (configuration not stated), the Potency result was “inactive”.

As for `C1CSCCS1`, the Potency entry was “inactive”.

As for `CC(CNC1CCCCC1)OC(=O)c1ccccc1` (configuration not stated), the Potency result was “inactive”.

As for `C=CC(C)(O)CC/C=C(\C)CCC=C(C)C` (configuration not stated), the Potency result is “inactive”.

Turning to `CCOc1ccccc1N`, the Potency entry is “inactive”.

For `CCN[C@H]1CN(CCCOC)S(=O)(=O)c2sc(S(N)(=O)=O)cc21`, the Potency result was “inactive”.

Turning to `C=CCCCCCCCCO`, the Potency entry was “inactive”.

On to `O=C(C(Cl)Cl)N1CCOC12CCCCC2`, for which the Potency result is “inactive”.

With `CC(C)C1=CC2=CC[C@@H]3[C@](C)(CCC[C@@]3(C)C(=O)O)[C@H]2CC1`, the Potency result is “inactive”.

Consider `CC1(C)O[C@@H]2C[C@H]3[C@@H]4CCC5=CC(=O)CC[C@]5(C)[C@@]4(F)[C@@H](O)C[C@]3(C)[C@]2(C(=O)CCl)O1`, for which the Potency result was “inactive”.

The next assay in a line: qHTS assay for small molecules that induce genotoxicity in human embryonic kidney cells expressing luciferase-tagged ATAD5 (AID 651632). The settings on record: HEK293T ATAD5-luciferase induction, 16 h; series mostly up to 83.3 µM. A digest of the protocol:
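Test compounds were delivered by pin tool onto HEK293T reporter cells (2,000/well) expressing ATAD5 fused to luciferase. After 16 hr at 37C, 5% CO2, Amplite was added for 30 min at room temperature and luminescence was measured.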
Regarding `CN(C)C(=O)NC1(c2ccccc2)CCN(CCC[C@]2(c3ccc(Cl)c(Cl)c3)CCCN(C(=O)c3ccccc3)C2)CC1`, the Potency result is “inactive”.

For the compound `CCCCOc1cc(C(=O)NCCN(CC)CC)c2ccccc2n1`, the Potency result is “inactive”.

`COC(=O)N[C@H](C(=O)N[C@@H](Cc1ccccc1)[C@@H](O)CN(Cc1ccc(-c2ccccn2)cc1)NC(=O)[C@@H](NC(=O)OC)C(C)(C)C)C(C)(C)C`: the Potency result was “inactive”.

`COc1ccc(S(=O)(=O)Nc2nnc(CC(C)C)s2)cc1`: the Potency entry was “inactive”.

On to `CCN1CC(CCN2CCOCC2)C(c2ccccc2)(c2ccccc2)C1=O` (configuration not stated), for which the Potency entry was “inactive”.

Regarding `NC/C=C/C(=O)O`, the Potency entry was “inactive”.

As for `CCCCNC(=S)NCCCC`, the Potency entry is “inactive”.

As for `CCCOCCC`, the Potency result was “inactive”.

As for `FC(F)(F)C(Cl)(Cl)Cl`, the Potency entry was “inactive”.

Turning to `COc1ccccc1OCC(O)COC(N)=O` (configuration not stated), the Potency entry was “inactive”.

On to `O=Cc1ccc(F)c(Br)c1`, for which the Potency result is “inactive”.

On to `C=CCc1cc(OC)c(O)c(C(=O)NCCO)c1`, for which the Potency entry was “inactive”.

Consider `C=CCCC=C`, for which the Potency result is “inactive”.

With `Cc1cc(NS(=O)(=O)c2ccc(N)cc2)nc(C)n1`, the Potency result is “inactive”.

Consider `COc1ccccc1N1CCN(CCCNc2cc(=O)n(C)c(=O)n2C)CC1`, for which the Potency entry was “inactive”.

On to `CCCCCCC`, for which the Potency entry is “inactive”.

Consider `CCCCNc1cc(C(=O)O)cc(S(N)(=O)=O)c1Oc1ccccc1`, for which the Potency entry is “inactive”.

Take `CC(C)OC(C)C`: the Potency entry was “inactive”.

Regarding `Cc1cc(S(=O)(=O)O)c(N)cc1Cl`, the Potency entry was “inactive”.

`COc1cc(N)c(Cl)cc1C(=O)NC1CCN(Cc2ccccc2)CC1`: the Potency result was “inactive”.

For `CCOC(=O)NCCC[Si](OCC)(OCC)OCC`, the Potency result was “inactive”.

In the case of `CCN(O)CC`, the Potency result is “inactive”.

`O=S(=O)(O)C(F)(F)F`: the Potency result was “inactive”.

Take `Cc1cccc(C)c1NC(=O)CN1CCCCCC1`: the Potency entry was “inactive”.

As for `C=CC1CO1` (configuration not stated), the Potency result is “inactive”.

As to `C[C@]12C(=O)OC(=O)[C@H]1[C@H]1C=C[C@@H]2C1`, the Potency entry was “inactive”.

`CCCCC1CCC(=O)O1` (configuration not stated): the Potency result was “inactive”.

As to `C1CSCCS1`, the Potency entry is “inactive”.

As for `CC(CNC1CCCCC1)OC(=O)c1ccccc1` (configuration not stated), the Potency result was “inactive”.

`C=CC(C)(O)CC/C=C(\C)CCC=C(C)C` (configuration not stated): the Potency entry is “inactive”.

`CCOc1ccccc1N`: the Potency entry was “inactive”.

Turning to `CCN[C@H]1CN(CCCOC)S(=O)(=O)c2sc(S(N)(=O)=O)cc21`, the Potency result was “inactive”.

Turning to `C=CCCCCCCCCO`, the Potency result was “inactive”.

`O=C(C(Cl)Cl)N1CCOC12CCCCC2`: the Potency result is “inactive”.

Take `CC(C)C1=CC2=CC[C@@H]3[C@](C)(CCC[C@@]3(C)C(=O)O)[C@H]2CC1`: the Potency entry is “inactive”.

In the case of `CC1(C)O[C@@H]2C[C@H]3[C@@H]4CCC5=CC(=O)CC[C@]5(C)[C@@]4(F)[C@@H](O)C[C@]3(C)[C@]2(C(=O)CCl)O1`, the Potency result was “inactive”.
